The values below come from PubChem BioAssay (NCI).

Molecules are shown by their SMILES. The panel holds about 83,000 compounds, 20% with a hit somewhere; the sample as a whole holds those more often.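 Single-dose data. Exposure time 48 hours. Values below 10 considered active.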 Values without a mark were called inactive. Activity calls are given as the source filed them.

What all share (assay): NCI-60 one-dose screen, 48 h (100 = growth as untreated, 0 = no growth, -100 = all killed)
Conditions in all cases: 10 µM unless noted

Experiment [1] has as its system NCI-H23 lung.
For experiment [2], the system named is NCI-H322M lung.
The test system of experiment [3] is HOP-62 NSCLC.
Experiment [4] relates to NCI-H460 lung.
Experiment [5] deals with HOP-92 NSCLC.
Experiment [6] concerns NCI-H522 lung.
The test system of experiment [7] is A549/ATCC NSCLC.
The subject of experiment [8] is 786-0 renal.
Experiment [9] concerns COLO 205 colon.
The test system of experiment [10] is DU-145 prostate.
Experiment [11] deals with K-562 leukemia.
The subject of experiment [12] is MALME-3M melanoma.
Experiment [13] deals with MDA-MB-231 breast.
Experiment [14] relates to RXF 393 renal.
The test system of experiment [15] is SF-268 CNS.
Experiment [16] concerns SF-295 CNS.
Experiment [17] deals with SF-539 CNS.
Experiment [18] relates to UACC-257 melanoma.
Experiment [19] deals with M14 melanoma.
Experiment [20] concerns HCT-15 colon.

As to `O=C1/C(=C/c2ccc(O)cc2)COc2ccc(O)c(O)c21`, the growth is 35.9% in experiment [1]; 79% in [2]; 51.5% in [3]; 8.73% (active) in [4]; 52.7% in experiment [5]; -47.7% (active) in [6]. For the same molecule, the growth in experiment [7] is 34.5%; in [8] it was 25.4%; in experiment [9] it was 91.8%; in [10], 17%; in [11], 4.59% (active); in [12], -6.72% (active). The growth in experiment [13] was 20.2%; in experiment [14], 9.98% (active); in experiment [15] it was 24.5%; in experiment [16], 95.6%; in experiment [17], -13.7% (active); in experiment [18], 63.2%. Moreover, the growth is 64.7% in experiment [19] and -29.3% (active) in [20].
For `COc1cc(C(=O)NN=C2c3ccccc3-c3ccccc32)cc(OC)c1OC`, the growth is 62% in experiment [1]; 54% in [2]; 36.6% in [3]; 11.2% in experiment [4]; 42.4% in experiment [5]; 15% in [6]. The growth in [7] is 43.6%; in experiment [8], 41.9%; in experiment [9] it was 2.88% (active); in experiment [10], 49.7%; in experiment [11], 13.9%; in experiment [12] it was 44.4%. Moreover, the growth in [13] is 49.1%; in experiment [14], 16.7%; in experiment [15], 45.1%; in experiment [16], -0.172% (active); in experiment [17], 4.99% (active); in [18] it was 38.1%. Further, the figures for the growth in experiment [19] and in experiment [20] were 17.6% and 27.2%, respectively.
With `O=c1oc2ccc(F)cc2c(=O)n1-c1ccc(Br)cc1F`, the growth was 1.49% (active) in [1]; 6.65% (active) in experiment [2]; -0.164% (active) in experiment [3]; 4.13% (active) in [4]; -15.2% (active) in [5]; -17.9% (active) in experiment [6]. The growth in experiment [7] was 4.2% (active); in [8], 2.85% (active); in experiment [9] it was 27.7%; in [10] it was 14.5%; in [11], 6.75% (active); in experiment [12] it was -23% (active). Besides, the growth was -22% (active) in experiment [13]; -0.594% (active) in experiment [14]; 11.2% in experiment [15]; -50.6% (active) in experiment [16]; 2.6% (active) in experiment [17]; -17.4% (active) in [18]. Moreover, the figures for the growth in experiment [19] and in experiment [20] were -2.25% (active) and 2.89% (active), respectively.
Consider `COc1ccc(N(C)c2nc(N)nc3sc4c(c23)CCCC4)cc1`, for which the growth in experiment [1] was 19.3%; in experiment [2], 52.6%; in [3] it was 28.3%; in experiment [4], 3.58% (active); in experiment [5] it was 36.5%; in experiment [6], -13.7% (active). Also, the growth in experiment [7] is 15.4%; in [8] it was 26.4%; in experiment [9], -60.3% (active); in experiment [10], 0.729% (active); in experiment [11] it was 7.85% (active); in experiment [12], 50.1%. For the same molecule, the growth was 25.5% in experiment [13]; 46.6% in experiment [14]; 30% in [15]; 14.5% in experiment [16]; -6.54% (active) in [17]; 39% in [18]. Moreover, the growth was 1.13% (active) in [19] and 4.87% (active) in [20].
Turning to `O=C(CCc1nnc2sc(Cc3ccccc3Cl)nn12)c1nc2ncccc2[nH]1`, the growth in [1] is 89.9%; in [2], 93.5%; in experiment [3], 92.3%; in [4], 97.8%; in experiment [5] it was 78.4%; in experiment [6], 81.5%. The growth in experiment [7] was 104%; in experiment [8] it was 105%; in experiment [9] it was 109%; in experiment [10], 101%; in experiment [11] it was 102%; in experiment [12], 94.4%. The growth was 73% in experiment [13]; 104% in [14]; 85.5% in experiment [15]; 99.6% in [16]; 94.2% in experiment [17]; 107% in experiment [18]. The growth in experiment [19] was 96.5%; in [20], 98.9%.
With `O=c1[nH]nnc2c1ncn2C1OC(CO)C(O)C1O` (stereo not given), the growth in experiment [1] is 63.3%; in experiment [2] it was 71.1%; in [3], 66.7%; in experiment [4], 33.1%; in [5], 35.7%; in experiment [6], 58%. The growth in experiment [7] is 49.7%; in [8], 54.4%; in experiment [9] it was 34.4%; in [10] it was 26.8%; in experiment [11], 31.5%; in [12] it was 57.5%. Further, the growth in experiment [13] was 55.2%; in [14], 80.7%; in [15], 67.6%; in [16], 20.2%; in [17], 67.2%; in [18] it was 65.2%. The values for the growth in experiment [19] and in [20] were 36.2% and 66.5%, respectively.
Turning to `C1CCN(c2nc(N3CCCCC3)nc(N3CCOCC3)n2)CC1`, the growth in experiment [1] is 95.7%; in [2], 105%; in experiment [3] it was 94.3%; in experiment [4] it was 109%; in experiment [5], 112%; in [6], 78%. The growth is 87% in experiment [7]; 97.3% in experiment [8]; 107% in [9]; 119% in [10]; 101% in experiment [11]; 100% in [12]. The growth in [13] was 93.9%; in [14], 107%; in [15], 105%; in experiment [16], 111%; in experiment [17], 113%; in [18] it was 97.1%. Also, the growth in [19] is 113%; in [20], 105%.
For the molecule `O=C(COc1cc(O)c2c(=O)cc(-c3ccccc3)oc2c1)Nc1ccccc1C(F)(F)F`, the growth in experiment [1] was 46.1%; in experiment [2], 62.2%; in [3], 16.2%; in [4], -42.5% (active); in experiment [5] it was 51.6%; in experiment [6], 46.6%. The growth in [7] is 0.206% (active); in experiment [8], 7.11% (active); in experiment [9], 60.1%; in [10], 52.7%; in experiment [11] it was 49.2%; in experiment [12] it was 54.3%. In addition, the growth was 9.62% (active) in experiment [13]; 63.4% in experiment [14]; 63.5% in experiment [15]; 34.6% in [16]; 35.2% in [17]; 73.4% in experiment [18]. Moreover, the values for the growth in experiment [19] and in [20] were 70.6% and 53.4%, respectively.
Regarding `CC(C)[C@H](NC(=O)Cn1cc(C(=O)O)nn1)C(=O)O`, the growth is 97.3% in [1]; 99.9% in experiment [2]; 108% in experiment [3]; 106% in [4]; 99.2% in [5]; 104% in experiment [6]. Moreover, the growth in experiment [7] was 97%; in experiment [8], 104%; in [9], 119%; in experiment [10], 114%; in experiment [11], 118%; in [12] it was 101%. The growth in experiment [13] was 97.6%; in experiment [14] it was 112%; in experiment [15], 115%; in [16], 93%; in experiment [17] it was 105%; in experiment [18], 99.6%. Also, the growth in experiment [19] was 108%; in [20], 100%.
`COc1ccc(C2C3=C(COC3=O)N(CCO)c3cc4c(cc32)CCC4)cc1OC` (stereo not given): the growth in [1] is 29.8%; in experiment [2] it was 35.3%; in experiment [3], 31.6%; in experiment [4], -15.1% (active); in experiment [5] it was 91.9%; in experiment [6], -33.7% (active). In addition, the growth in experiment [7] is 19.5%; in [8] it was 26.7%; in experiment [9] it was 14.9%; in experiment [10], -28.1% (active); in experiment [11], 14.7%; in experiment [12], 42.8%. Moreover, the growth in experiment [13] is 24.7%; in experiment [14] it was -42.7% (active); in experiment [15] it was 49.1%; in experiment [16] it was -2.08% (active); in experiment [17], -20.4% (active); in experiment [18], 43.6%. Further, the growth in experiment [19] is -18.4% (active); in experiment [20], 21.8%.
As to `CCN1C(=O)N(c2ccccc2)C2NN=c3s/c(=C4\C(=O)N(C(C)C)c5ccccc54)c(=O)n3C21` (stereo not given), the growth was 46.5% in [1]; 54.4% in experiment [2]; 36.2% in experiment [3]; 5.98% (active) in experiment [4]; 95.7% in [5]; 14.7% in [6]. Moreover, the growth was 21% in experiment [7]; 28.3% in experiment [8]; 2.82% (active) in [9]; 9.07% (active) in [10]; 10.6% in experiment [11]; 65.2% in experiment [12]. Besides, the growth in experiment [13] is 32.9%; in [14], -6.1% (active); in experiment [15] it was 36.7%; in experiment [16], 17.9%; in experiment [17], -2.62% (active); in experiment [18], 76.4%. For the same molecule, the growth in experiment [19] was 10.9%; in experiment [20], 17.7%.
Regarding `Nc1ccccc1-c1ccc(-c2ccc(Cl)cc2)c2c1[nH]c1ccccc12`, the growth is 77% in [1]; 64% in [2]; 79.5% in experiment [3]; 88.6% in experiment [4]; 7.99% (active) in experiment [5]; 73.5% in [6]. In addition, the growth in experiment [7] was 67.9%; in [8] it was 76.5%; in experiment [9], 78.5%; in experiment [10], 75.9%; in [11], 58.9%; in experiment [12] it was 90.2%. Besides, the growth was 62.2% in experiment [13]; 53.4% in experiment [14]; 64.8% in experiment [15]; 88.2% in [16]; 86.3% in experiment [17]; 81% in experiment [18]. Moreover, the growth in experiment [19] was 49.3%; in [20], 73.2%.
On to `Cc1[nH]c2ccccc2c(=O)c1CC=C(Cl)Cl`, for which the growth in [1] is 75.4%; in [2] it was -47.2% (active); in experiment [3], -7.31% (active); in experiment [4], -74% (active); in experiment [5], 64.5%; in [6], 65.7%. For the same molecule, the growth in experiment [7] is 16.9%; in [8], -80.2% (active); in experiment [9], 35%; in [10], -22.5% (active); in experiment [11] it was -34.6% (active); in [12] it was 82.4%. Moreover, the growth was 34.1% in [13]; 63.9% in experiment [14]; 39.6% in experiment [15]; -86.8% (active) in experiment [16]; 58% in [17]; 99.5% in experiment [18]. The growth in [19] is 72.7%; in experiment [20], 3.43% (active).
